{"source": "PubChem BioAssay (NCATS)", "note": "Values joined by “and” are separate entries in the source; they are usually repeats but may differ in a detail not shown here. Equal entries are not always repeated. Inconclusive results are not listed. Unmarked numbers belong to inactive results. Active and inactive are the calls of the source. Calls follow the shape of the dose curve; as a rule, active = well fitted inhibition curve with a large enough effect; inconclusive = small, poorly fitted or top-dose-only effect; inactive = flat fitted curve, though single readings scatter. % is scaled to controls: 0 for no effect and ±100 for the full control effect.", "data": [{"test_system": "NIH3T3", "assay": "Cytotoxic Profiling of Annotated Libraries Using Quantitative High-Throughput Screening (AID 1296008); also: nearly all actives have a fitted effect of over 60% in size", "details": "Five cell lines viability, CellTiter-Glo ATP luminescence, 48-72 h; max response: active compounds read low", "summary_of_the_method": "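Cells exposed to compounds for 48 or 72 hr at 37 degrees Celsius. Viability read as ATP-coupled luminescence with CellTiter-Glo after 10 min at room temperature.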", "values": [{"molecule": "COc1ccc2[nH]cc(CCNC(C)=O)c2c1", "max response": "1.71%", "outcome": "inactive"}, {"molecule": "Clc1ccc2nsnc2c1NC1=NCCN1", "max response": "1.46%", "outcome": "inactive"}, {"molecule": "NC(=O)OCC(COC(N)=O)c1ccccc1", "max response": "-0.687%", "outcome": "inactive"}, {"molecule": "COc1ccc2c(c1)c(CC(=O)O)c(C)n2C(=O)c1ccc(Cl)cc1", "max response": "-1.64% and 1.2%"}, {"molecule": "Cc1cnc(C(=O)NCCc2ccc(S(=O)(=O)NC(=O)NC3CCCCC3)cc2)cn1", "max response": "4.64% and -13.5%"}, {"molecule": "CC(C)(Oc1ccc(C2CC2(Cl)Cl)cc1)C(=O)O", "note": "(stereo unspecified)", "outcome": "inactive"}, {"molecule": "CN(C)c1nc(N(C)C)nc(N(C)C)n1", "max response": "1.4% and 1.9%"}, {"molecule": "CC(=O)OCC(CCn1cnc2cnc(N)nc21)COC(C)=O", "max response": "3.32%", "outcome": "inactive"}, {"molecule": "N[C@@H](Cc1c[nH]c2ccc(O)cc12)C(=O)O", "max response": "-0.603% and 4.53%"}, {"molecule": "O=c1c(O)c(-c2ccc(O)c(O)c2)oc2cc(O)cc(O)c12", "max response": "-3.23%"}, {"molecule": "CC[N+](CC)(CC)CCOc1cccc(OCC[N+](CC)(CC)CC)c1OCC[N+](CC)(CC)CC", "max response": "-12.2%", "outcome": "inactive"}, {"molecule": "COc1ccc(C2CNC(=O)C2)cc1OC1CCCC1", "note": "(stereo unspecified)", "max response": "-5.87%", "outcome": "inactive"}, {"molecule": "NCCCCCC(=O)O", "max response": "-2.83% and -5.79%"}, {"molecule": "CC1(C)O[C@H]2CC(=O)OC[C@]23[C@H]2CC[C@@]4(C)[C@H](c5ccoc5)OC(=O)[C@H]5O[C@]54[C@]2(C)C(=O)C[C@@H]13", "max response": "-0.469% and 1.76%", "outcome": "inactive"}]}]}
